Wee1 stabilizer = human Wee1 degradation inhibition, primary screen; P30291; HeLa Luc-Wee1K328M stability, luciferase luminescence; 100% = proteasome inhibitor MG132 effect; reporter increase, % at 5 µM; actives 1.2% (n = 220,000); AID 1321;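 active means activation above the mean of all tested compounds plus 3 SD, set per screening run, cut at about 8.8% in these data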;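 further: cells exposed to compound for 20 h before luminescence read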
PGE2 EP2 inh = inhibitors of human EP2 prostaglandin E2 receptor | AID 1422 | actives 0.52% (n = 260,000) | inhibition, % at 25 µM | C6 glioma cells expressing human EP2, cAMP TR-FRET; cells stimulated with saturating PGE2 | P43116;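 active means percent inhibition above 40 after rounding to a whole number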;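 further: rat C6 glioma host cells with rolipram phosphodiesterase inhibitor present; the protocol text gives 20 µM as final concentration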
Target sequence (P43116 whole entry, looked up): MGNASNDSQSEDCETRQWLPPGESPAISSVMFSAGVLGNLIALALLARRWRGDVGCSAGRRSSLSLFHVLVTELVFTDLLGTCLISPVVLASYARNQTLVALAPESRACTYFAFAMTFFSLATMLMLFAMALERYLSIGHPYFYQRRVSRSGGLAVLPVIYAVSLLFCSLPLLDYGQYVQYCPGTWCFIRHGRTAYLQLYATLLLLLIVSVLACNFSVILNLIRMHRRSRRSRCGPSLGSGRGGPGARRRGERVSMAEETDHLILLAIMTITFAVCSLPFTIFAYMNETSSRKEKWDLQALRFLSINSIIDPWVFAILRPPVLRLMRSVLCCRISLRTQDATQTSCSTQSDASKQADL
NCF1 inh = inhibitors of human p47phox binding. inhibition, % at 24.7 µM. actives 0.53% (n = 220,000). P14598. p47phox/p22phox peptide binding, fluorescence polarization, 2 h;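 active means inhibition above about 30%, limit read from the data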
Target sequence (P14598 whole entry, looked up): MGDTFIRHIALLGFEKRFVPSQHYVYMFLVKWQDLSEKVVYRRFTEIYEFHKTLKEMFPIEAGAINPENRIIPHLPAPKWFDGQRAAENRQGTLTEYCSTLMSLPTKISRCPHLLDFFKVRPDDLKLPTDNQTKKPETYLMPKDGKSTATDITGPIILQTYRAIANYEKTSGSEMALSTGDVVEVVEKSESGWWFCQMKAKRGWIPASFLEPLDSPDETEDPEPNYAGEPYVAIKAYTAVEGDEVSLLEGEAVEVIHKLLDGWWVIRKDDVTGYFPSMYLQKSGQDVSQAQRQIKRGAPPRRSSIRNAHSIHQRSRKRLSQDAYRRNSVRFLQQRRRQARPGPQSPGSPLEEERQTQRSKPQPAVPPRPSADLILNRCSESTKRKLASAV
EP2 mod = modulators of human EP2 prostaglandin E2 receptor | P43116 | EP2-expressing cells, cAMP HTRF FRET, PGE2 co-stimulation | induction, % at 25 µM | actives 0.83% (n = 260,000);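 active means compounds whose cAMP rise, as percent of the full-agonist control response, exceeds 60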;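 further: rat C6 glioma line stably carrying human EP2 under a CMV promoter; the protocol text gives 20 µM as final concentration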
HSV replic up = increases HSV replication in cells; HSV replication augmentation in cells, fold increase; maximum fold increase; actives 0.005% (n = 220,000); in the data active means maximum fold increase above about 1.5; tested in PC3 cells
Furin inh = inhibitors of human furin. P09958. purified furin, fluorogenic substrate cleavage. inhibition, % at 20 µM or 30 µM. actives 0.061% (n = 220,000); in the data active means inhibition above about 25%
Each line names hits and unclear results; the compound was inactive in the other large screens; ! = not confirmed by another sample. Compounds with a hit are over-represented: about 2.8% of the library has one in this group of screens.

Cc1cc(C)c(Nc2cc(S(=O)(=O)O)c(N)c3c2C(=O)c2ccccc2C3=O)c(C)c1	NCF1 inh 59
Cc1nc(-c2ccccn2)nc(N2CCOCC2)c1Cl	Wee1 stabilizer 10
Cc1ccn2c(C(=O)NN)c(C)nc2c1	none (no result: Wee1 stabilizer, NCF1 inh, HSV replic up, Furin inh)
O=C(/C=C/c1ccco1)NC(=S)Nc1cc(-c2nc3ccccc3s2)ccc1Cl	none
O=C(NC1CCCCC1)C(c1ccco1)N(Cc1cccs1)C(=O)Cn1nnc2ccccc21 (centres undefined)	EP2 mod 60.9 (no result: NCF1 inh, HSV replic up)
C=CCNc1ncnc2scc(-c3ccccc3)c12	none (no result: Wee1 stabilizer, NCF1 inh, HSV replic up, Furin inh)
O=C(O)c1ccccc1CSc1nnc2c(n1)[nH]c1ccccc12	EP2 mod 61
CC[n+]1c(/C=C2\Sc3cc(C)ccc3N2C)ccc2ccccc21	PGE2 EP2 inh 44.8 (no result: Wee1 stabilizer, NCF1 inh, HSV replic up, Furin inh)
c1csc(-c2nc3ccccn3c2NC2CCCCC2)c1	EP2 mod 61
CCCc1c(C(=O)Nc2ccc(F)cc2F)cnn1-c1ccccc1	none
CCN(CC(=O)NCc1ccccc1Cl)CC(=O)Nc1c(F)cccc1F	Wee1 stabilizer 9.5
CCCCSC1=N/C(=C/c2ccsc2)C(=O)N1c1ccccc1	none
O=C(COc1ccccc1)Nc1ccc(S(=O)(=O)N2CCOCC2)cc1	PGE2 EP2 inh 52.2
Cc1ncc(-c2ccncc2)c(C2CCCN(C(=O)c3ccc4ncccc4c3)C2)n1 (centres undefined)	none (no result: Wee1 stabilizer, PGE2 EP2 inh, NCF1 inh, HSV replic up, Furin inh)
CCOC(=O)c1cc(C)sc1/N=C/C1C(=O)CC(C)(C)CC1=O	Furin inh 26
Cc1nc2ccccc2nc1N1CCCC1	none
O=C(/C=C/c1cn(CC(O)CN2CCCCC2)c2ccccc12)c1ccccc1 (centres undefined)	none
CCCCCN(C(=O)NC(=O)Nn1cnnc1)S(C)(=O)=O	Wee1 stabilizer 9.9
Cn1c(=S)[nH]c2scc(-c3cccs3)c2c1=O	PGE2 EP2 inh 78
CCOc1ccc(C(Nc2cccnc2)c2cc(Cl)c3cccnc3c2O)cc1 (centres undefined)	NCF1 inh 40
CC(C)C(c1nnnn1Cc1cccs1)N1CCN(c2cccc(Cl)c2)CC1 (centres undefined)	none (no result: Wee1 stabilizer, NCF1 inh, HSV replic up, Furin inh)
CC(C)OC(=O)Cn1c(=O)sc2ccccc21	none
O=C(O)c1c2c(c(O)c3c1CN(C1CCCCC1)CO3)OCN(C1CCCCC1)C2	PGE2 EP2 inh 61 (no result: Wee1 stabilizer, NCF1 inh, HSV replic up, Furin inh)
Cc1c(Cl)cccc1NC(=O)C[C@H]1Sc2ccccc2NC1=O	PGE2 EP2 inh 59.9 (no result: Wee1 stabilizer, NCF1 inh, HSV replic up, Furin inh)
CCOC(=O)c1ccc(N2C(=O)CC(Nc3ccc(O)cc3)C2=O)cc1 (centres undefined)	NCF1 inh 34.7
Cc1ccc(CN(CC2CCCO2)C(=O)CN2C(=O)C(C(C)C)Oc3ccccc32)o1 (centres undefined)	none
Cc1nc2ccccc2n1-c1ccccc1	none
c1ccc(-c2cc(-c3ccc(N4CCOCC4)cc3)nc3ccccc23)cc1	none
O=C(CN1CCC(n2nnc3cc(C(F)(F)F)ccc32)CC1)Nc1ccc(F)cc1	none (no result: Wee1 stabilizer, NCF1 inh, HSV replic up, Furin inh)
OC[C@@H]1O[C@H](n2cnc3c(/C=C(\O)c4ccccc4)ncnc32)[C@H](O)[C@H]1O	PGE2 EP2 inh 45.0 (no result: Wee1 stabilizer, NCF1 inh, HSV replic up, Furin inh)
CCCCOC(=O)CN1C(=O)c2ccc(C(=O)OCCCC)cc2C1=O	EP2 mod 62.9
CC(C)C(Sc1nc(-c2ccccc2)cc(-c2ccccc2)c1C#N)C(=O)O (centres undefined)	EP2 mod 62
CC(C)NC[C@@H](O)c1ccc(O)c(O)c1	EP2 mod 80
CCCOC(=O)CN1C(=O)c2ccc(C(=O)OCCC)cc2C1=O	none
Cn1c(=O)c2c(nc(NCCO)n2C)n(C)c1=O	none
O=C(O)c1cccc(NC(=S)NC(=O)c2ccc(-c3ccc(Cl)cc3)o2)c1	EP2 mod 64
CCCc1ccc(-c2cc(NC(=O)CSc3nnc(N)s3)n(-c3ccccc3)n2)cc1	Wee1 stabilizer 10
Cc1nnc(NC(=O)CSc2nnnn2Cc2ccccc2)s1	none
COC(=O)c1ccc(C2C(C(=O)c3cc4ccccc4o3)=C(O)C(=O)N2CCCN(C)C)cc1 (centres undefined)	none
CCOC(=O)C(C)Sc1nc(-c2ccco2)cc(C(F)(F)F)c1C#N (centres undefined)	Wee1 stabilizer 9.9
CC(C)Oc1ccccc1Cn1c(=O)sc2ccccc21	EP2 mod 83 (no result: Wee1 stabilizer, NCF1 inh, HSV replic up, Furin inh)
CCOC(=O)CN1C(=O)C(CC)Oc2ccccc21 (centres undefined)	Wee1 stabilizer 17
Cc1cc(OCc2ccccc2)ccc1/C(O)=C1/C(=O)C(=O)N(Cc2cccnc2)C1c1ccncc1 (centres undefined)	EP2 mod 64.5
S=c1nc(COc2ccccc2)[nH]c2ccccc12	EP2 mod 65.7 (no result: Wee1 stabilizer, NCF1 inh, HSV replic up, Furin inh)
CCC(=O)NC(c1ccc(OC)c(OC)c1)c1cc(Cl)c2cccnc2c1O (centres undefined)	NCF1 inh 40
COc1ccccc1NC(=O)c1ccc2c(c1)N(Cc1cc(C)ccc1C)C(=O)C(C)(C)O2	EP2 mod 64 (no result: Wee1 stabilizer, NCF1 inh, HSV replic up, Furin inh)
O=C(c1nccs1)C1CCN(C(=O)C2(c3ccccc3)CC2)CC1	none (no result: Wee1 stabilizer, PGE2 EP2 inh, NCF1 inh, HSV replic up, Furin inh)
CCCCC(=O)Nc1ccc2c3c(cccc13)C(=O)N2CC	none
Cc1cc2cc(CN(CCN(C)C)C(=S)Nc3ccc(F)cc3)c(=O)[nH]c2cc1C	none (no result: Wee1 stabilizer, NCF1 inh, HSV replic up, Furin inh)
COc1ccc(C(=S)Nc2ccc(N(C)C)cc2)cc1	none
CCOc1ccccc1OCC(=O)Nc1nc(-c2ccccc2)cs1	none (no result: Wee1 stabilizer, NCF1 inh, HSV replic up, Furin inh)
CC[C@@]1(O)C(=O)OCc2c1cc1n(c2=O)Cc2cc3c(CN(C)C)c(O)ccc3nc2-1	PGE2 EP2 inh 58.4! (no result: Wee1 stabilizer, NCF1 inh, HSV replic up, Furin inh)
CCOC(=O)c1c(C2COc3ccccc3O2)csc1NC(=O)c1ccccc1 (centres undefined)	none
CCCC12CN3CCN(CC(C3)/C1=N\NC(=O)Nc1ccccc1)C2	Wee1 stabilizer 10.0
CCc1ccc2[nH]c(=O)c(CN(CCO)C(=O)c3ccc(OC)cc3)cc2c1	none (no result: Wee1 stabilizer, NCF1 inh, HSV replic up, Furin inh)
Cc1c(Cl)cc(C(C)(C)C)c(O)c1Cc1c(C)c(Cl)cc(C(C)(C)C)c1O	PGE2 EP2 inh 47 (no result: Wee1 stabilizer, NCF1 inh, HSV replic up, Furin inh)
CC1=CC(C)(C)N(C(=O)Nc2ccccc2)c2ccccc21	none (no result: HSV replic up)
Brc1cc2c(cc1/C=N/Nc1nc3ccccc3s1)OCO2	PGE2 EP2 inh 41
O=c1[nH]c2cc3c(cc2cc1CN(Cc1nnnn1Cc1ccc(F)cc1)C1CCCC1)OCCO3	none (no result: Wee1 stabilizer, NCF1 inh, HSV replic up, Furin inh)
CCOC(=O)C1=C(c2ccccc2)NC(N)=NC1c1ccc(OCc2ccc(C(=O)OC)cc2)cc1 (centres undefined)	NCF1 inh 84
COc1ccc(N2CCN(C(=O)CN(c3cccc(Br)c3)S(C)(=O)=O)CC2)cc1	none
CC(C)(CN1CCCC1)CN1CCC(O)(c2ccccc2F)CC1	none (no result: Wee1 stabilizer, NCF1 inh, HSV replic up, Furin inh)
Cn1c(=O)c2c(ncn2CC(=O)NC(C)(C)C)n(C)c1=O	none
Cc1ccc2c(c1)cc(C)c1nnc(SCC(N)=O)n12	none (no result: Wee1 stabilizer, NCF1 inh, HSV replic up, Furin inh)
CCC(=O)OC(COCc1ccccc1)C[N+]1(C)CCOCC1 (centres undefined)	none (no result: Wee1 stabilizer, NCF1 inh, HSV replic up, Furin inh)
CCSc1nc(O)cc(=O)[nH]1	Wee1 stabilizer 10.6
CCN(CC)S(=O)(=O)c1ccc(-c2nnc(SCc3nnc(-c4ccccc4)o3)o2)cc1	PGE2 EP2 inh 104.8
CN1CCN(Cn2cc(/C=C/C(=O)c3ccccc3)c3ccccc32)CC1	Wee1 stabilizer 10

Source: PubChem BioAssay (several laboratories)
